The target in assay [1] is human Vitamin D Receptor (VDR), VDR (gene 7421) (UniProt P11473). As to the kind of experiment: ATG_VDR_TRANS: Attagene TRANS-FACTORIAL HepG2 Assay for human Vitamin D Receptor (VDR) (AID 2283022; active means hit-call score of the fitted dose curve at least 0.9, where 1 is the maximum). A digest of the protocol: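 Transactivation by an exogenous VDR-Gal4 chimera in transiently transfected HepG2 cells was measured as reporter transcript level 24 hours after chemical treatment. RT-PCR products were analysed by capillary electrophoresis and fitted in the positive direction relative to DMSO.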

The nature of assay [2]: BSK_3C_SRB: Viability Assessment in the BioMAP Diversity Plus: 3C Assay (AID 2283023).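 Further: fitted both ways against DMSO so a hit may be signal rise or drop.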 As to conditions: primary human endothelial cells (HUVEC). In outline:
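Cytotoxicity readout in parallel HUVEC 3C cultures: after 24 h compound exposure, cells fixed with 10% TCA, stained with 0.1% SRB and read at 560 nm. Gain or loss relative to DMSO fitted.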

Read-out in assay [3]: Matrix Metallopeptidase 1 (MMP1), MMP1 (gene 4312)
As to the kind of experiment: BSK_BE3C_MMP1: BioMAP Diversity Plus: BE3C Assay for Matrix Metallopeptidase 1 (MMP1) Biomarker Activity (AID 2283024). As to conditions: primary human bronchial epithelial cells; actives raise or lower the signal. A digest of the protocol:
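Primary human bronchial epithelial cells were dosed with test chemicals, and MMP1 levels were measured by ELISA 24 h later. Data were fitted bidirectionally against DMSO as the negative control and activity baseline.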

Assay [4] in a line: BSK_3C_Vis: BioMAP Diversity Plus: 3C Assay for Morphology Visualization (AID 2283025).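 Further: fitted both ways so gain or loss versus DMSO counts.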 As to conditions: primary human endothelial cells (HUVEC). A digest of the protocol: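 Human umbilical vein endothelial cells in the 3C system were imaged by light microscopy 24 h after chemical dosing to record cell morphology. Activity was fitted bidirectionally against DMSO as negative control and baseline; the endpoint serves as a background control.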

Read-out in assay [5]: Pselectin, SELP (gene 6403)
As to the kind of experiment: BSK_4H_Pselectin: BioMAP Diversity Plus: 4H Assay for Pselectin Biomarker Activity (AID 2283026). As to conditions: primary human endothelial cells (HUVEC); actives raise or lower the signal. A digest of the protocol: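 Primary human umbilical vein endothelial cells were exposed to test chemical for 24 h, then cell-surface P-selectin was quantified by ELISA. Activity was fitted bidirectionally against DMSO as negative control and baseline.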

A short description of assay [6]: BSK_4H_SRB: Viability Assessment in the BioMAP Diversity Plus: 4H Assay (AID 2283027).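 Further: cells exposed to compound for 24 h before staining.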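 On AC50: curves fitted both ways versus DMSO so AC50 may be loss or gain.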 Conditions: primary human endothelial cells (HUVEC). In outline:
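Absorbance at 560 nm of SRB-stained total protein served as the viability read-out in confluent primary human umbilical vein endothelium 24 h after chemical treatment. Curves were fitted bidirectionally against DMSO as negative control.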

The nature of assay [7]: BSK_BE3C_SRB: Viability Assessment in the BioMAP Diversity Plus: BE3C Assay (AID 2283028). As to conditions: primary human bronchial epithelial cells. A digest of the protocol:
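Cytotoxicity read-out: SRB (0.1%) staining of TCA-fixed (10%) human lung bronchial epithelial cells, absorbance 560 nm, 24 h post-dosing. Curves fitted both directions relative to DMSO.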

Read-out in assay [8]: Thrombomodulin, THBD (gene 7056)
Put plainly: BSK_3C_Thrombomodulin: BioMAP Diversity Plus: 3C Assay for Thrombomodulin Biomarker Activity (AID 2283029). As to conditions: primary human endothelial cells (HUVEC); actives raise or lower the signal. A digest of the protocol: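 Primary human umbilical vein endothelial cells (3C system) were exposed to chemical for 24 h, then thrombomodulin levels were measured by ELISA. Activity was fitted bidirectionally against the DMSO negative control as baseline.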

Read-out in assay [9]: Urokinase-type plasminogen activator receptor (uPAR), PLAUR (gene 5329)
As to the kind of experiment: BSK_4H_uPAR: BioMAP Diversity Plus: 4H Assay for Urokinase-type plasminogen activator receptor (uPAR) Biomarker Activity (AID 2283030). As to conditions: primary human endothelial cells (HUVEC); actives raise or lower the signal. In outline:
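uPAR level read by ELISA on HUVEC cultures (BioMAP 4H) 24 h post-dosing, analyzed for gain or loss relative to DMSO. Parallel SRB staining assessed overt cytotoxicity.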

Read-out in assay [10]: Vascular endothelial growth factor receptor 2 (Homo sapiens) (UniProt P35968)
Put plainly: BSK_4H_VEGFRII: BioMAP Diversity Plus: 4H Assay for Vascular endothelial growth factor receptor 2 (VEGFR2) Biomarker Activity (AID 2283031).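 On AC50: cell-surface VEGFR2 protein level quantified by ELISA.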 Conditions: primary human endothelial cells (HUVEC); actives raise or lower the signal. In outline: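 Measured by ELISA after 24 h of compound treatment: VEGFR2 on primary human umbilical vein endothelial cells, fitted in both directions relative to DMSO. Parallel cultures received SRB staining (560 nm) for overt cytotoxicity.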

SMILES strings stand for the structures. Inconclusive results are not listed. Active and inactive are the calls of the source. How the source made its calls, unless noted: active means hit-call score of the fitted dose curve at least 0.9, where 1 is the maximum; inactive means score below 0.9.

Sequence of human Vitamin D Receptor (VDR), VDR (gene 7421) (P11473 whole entry, looked up, the tested form may be a part): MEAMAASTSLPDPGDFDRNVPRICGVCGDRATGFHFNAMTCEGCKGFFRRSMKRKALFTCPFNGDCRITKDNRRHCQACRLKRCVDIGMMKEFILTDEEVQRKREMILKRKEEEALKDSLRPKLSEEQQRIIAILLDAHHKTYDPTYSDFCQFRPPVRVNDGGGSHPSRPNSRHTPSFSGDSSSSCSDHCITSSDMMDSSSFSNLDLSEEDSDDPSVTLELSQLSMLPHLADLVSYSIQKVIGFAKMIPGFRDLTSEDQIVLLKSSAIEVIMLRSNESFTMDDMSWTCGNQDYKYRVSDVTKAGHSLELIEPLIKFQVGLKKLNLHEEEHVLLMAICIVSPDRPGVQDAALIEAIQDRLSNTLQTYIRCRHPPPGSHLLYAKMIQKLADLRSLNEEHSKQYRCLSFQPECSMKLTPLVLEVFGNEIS

Take `c1ccc2c(c1)-c1cccc3cccc-2c13`: the call in [1], in [2], in assay [3], in [4], in assay [5] and in assay [6] was inactive. Further, the result in assay [7], in [8] and in assay [9] was inactive.

In the case of `Oc1ccc2ccc3cccc4ccc1c2c34`, the outcome in [1], in assay [3], in assay [7], in assay [8] and in assay [10] was inactive. For the same molecule, the AC50 (in general, the midpoint of the concentration-response curve, whichever way the signal moves) in assay [2] is 30 µM (active); in assay [4], 37.5 µM (active); in [5], 31.6 µM (active); in assay [6], 31.5 µM (active); in assay [9] it was 30.4 µM (active).

For `Clc1ccc(C(c2ccc(Cl)cc2)C(Cl)(Cl)Cl)cc1`, the outcome in assay [1], in assay [3], in assay [7] and in [8] was inactive. For the same molecule, the half-maximal activity concentration (AC50) was 28.5 µM (active) in assay [2]; 37.3 µM (active) in assay [4]; 14.9 µM (active) in assay [5]; 30.5 µM (active) in [6]; 31 µM (active) in assay [9]; 25.8 µM (active) in assay [10].

As for `C1=Cc2cccc3cccc1c23`, the molecule was classed as inactive in assay [1], in [2], in [3], in [4], in [5] and in assay [6]. Moreover, the outcome in assay [7], in assay [8], in assay [9] and in assay [10] was inactive.

Take `CC(C)(C)OOC(=O)c1ccccc1`: the call in assay [1], in assay [2], in assay [3], in assay [4], in [5] and in assay [6] was inactive. Also, the outcome in assay [7], in assay [8], in assay [9] and in [10] was inactive.

Turning to `Cc1ccc([N+](=O)[O-])cc1`, the result in [1], in assay [2], in assay [3], in [4], in assay [5] and in [6] was inactive. The outcome in assay [7], in assay [8], in assay [9] and in [10] was inactive.

As to `CCCCC(CC)COC(=O)c1ccc(C(=O)OCC(CC)CCCC)c(C(=O)OCC(CC)CCCC)c1` (stereo unspecified), the molecule was classed as inactive in [1], in assay [2], in assay [3], in assay [4], in assay [5] and in assay [6]. Moreover, the outcome in [7], in assay [8], in [9] and in assay [10] was inactive.

With `Cc1ccc(N=C=O)cc1N=C=O`, the call in assay [1], in assay [2], in assay [3], in assay [4], in assay [5] and in assay [6] was inactive. Further, the outcome in [7], in assay [8], in assay [9] and in assay [10] was inactive.

For `OCCOCCO`, the outcome in [2], in [3], in [4], in assay [5], in assay [6] and in assay [7] was inactive. Further, the result in assay [8], in [9] and in assay [10] was inactive.

As to `CC(C)(C)C(O)(CCc1ccc(Cl)cc1)Cn1cncn1` (stereo unspecified), the molecule was classed as inactive in assay [1], in [2], in assay [4], in assay [5], in [6] and in [7]. In addition, the result in [8] and in assay [10] was inactive.

For `O=C(O)C1C2CCC(O2)C1C(=O)O` (stereo unspecified), the molecule was called inactive in assay [1], in assay [6], in [7], in assay [8] and in [10]. Also, the AC50 in assay [2] is 24.4 µM (active); in assay [4] it was 9.13 µM (active); in assay [5], 16 µM (active); in assay [9], 18.6 µM (active).

With `OCCCl`, the result in [1], in assay [2], in assay [4], in assay [5], in [6] and in assay [7] was inactive. In addition, the result in assay [8], in [9] and in [10] was inactive.

For `C[C@]12C=CC3=C4CCC(=O)C=C4CC[C@H]3[C@@H]1CC[C@@H]2O`, the AC50 is 7.77 µM (active) in assay [2], 10.2 µM (active) in assay [3], 7.2 µM (active) in assay [4] and 16 µM (active) in assay [9]. The outcome in assay [5], in [6], in assay [7], in [8] and in assay [10] was inactive.

As for `Cc1cccc(N)c1N`, the result in assay [2], in assay [3], in assay [4], in assay [5], in assay [6] and in assay [7] was inactive. For the same molecule, the outcome in [8], in [9] and in assay [10] was inactive.

As to `CN(C)c1ccc(C(=O)c2ccc(N(C)C)cc2)cc1`, the molecule was called inactive in [1], in assay [5], in assay [7], in assay [8], in assay [9] and in assay [10]. Besides, the results for the half-maximal activity concentration (AC50) in assay [2], in assay [4] and in [6] were 3.55 µM (active), 5.81 µM (active) and 1.56 µM (active), respectively.

`Nc1ccc(N=Nc2ccccc2)cc1`: the molecule was classed as inactive in [1], in assay [4], in assay [5], in [7], in assay [8] and in assay [9]. In assay [10], the result was inactive. Besides, the AC50 in assay [2] is 20 µM (active); in [6] it was 13.1 µM (active).

`CCN(CC)CCO`: the result in assay [2], in [3], in assay [4], in [5], in [6] and in [7] was inactive. Moreover, the result in [8], in assay [9] and in assay [10] was inactive.

Take `CCN(CC)N=O`: the result in assay [2], in assay [3], in assay [4], in [5], in [6] and in [7] was inactive. Besides, the result in assay [8], in assay [9] and in [10] was inactive.

With `O=Cc1ccco1`, the result in [1], in assay [2], in assay [4], in [5], in [6] and in [7] was inactive. The result in [8], in [9] and in assay [10] was inactive.

Turning to `CCCSC(=O)N(CCC)CCC`, the molecule was called inactive in assay [1], in assay [2], in [4], in assay [5], in [6] and in assay [7]. For the same molecule, the outcome in [8], in assay [9] and in [10] was inactive.

The record behind these values is PubChem BioAssay (EPA / NIEHS).
